Screening results (PubChem BioAssay)
Mtb FBA inh = inhibitors of M. tuberculosis fructose-bisphosphate aldolase | P9WQA3 | purified M. tuberculosis FBA, fluorescence read-out | 360,000 compounds, 2.3% hits | AID 588726 | inhibition, % at 1 µM; in the data active means inhibition above about 27%;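 further: 0% = vehicle and 100% = reference inhibitor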
PrP 5UTR inh = suppresses PrP 5' UTR mRNA reporter expression; cell-based PrP 5' UTR mRNA reporter, plate reader; inhibition, % (concentration not given with the values); 340,000 compounds, 0.35% hits; AID 488862; in the data active means inhibition above about 52%; further: 0 = median of the neutral control wells
Mtb hypoxia inh = Mtb hypoxia fluorescent reporter inhibition; M. tuberculosis hypoxia-regulated fluorescent reporter, fluorescence; fluorescence inhibition, % (test concentration not listed); 300,000 compounds, 0.1% hits; AID 1159583; in the data active means fluorescence inhibition mostly above about 23%, no sharp cut-off; inactive means mostly below about 17%
PrPC surface inh = inhibitors of human cell surface prion protein PrPC. 370,000 compounds, 0.43% hits. AID 720596. P04156. inhibition, % at 13.8 µM. TR-FRET read-out; in the data active means inhibition above about 24%; further: 0% = median of the test wells and 100% = reference compound wells
GDH-TPI counter = inhibits GDH-TPI coupling enzymes, artifact for Mtb FBA screen. inhibition, % at 4.8 µM. GDH-TPI coupled enzyme counterscreen, NADH absorbance. 360,000 compounds, 1.2% hits. AID 588335; in the data active means inhibition above about 30%;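 further: 0% = DMSO wells and 100% = wells lacking the enzyme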
Yp Topo-I inh = inhibitors of Yersinia pestis topoisomerase I | 360,000 compounds, 0.064% hits | Y. pestis Topo-I cleavage product accumulation, plate reader | activity, % at 10 µM; in the data active means activity above about 50%, passing the limit was not always enough
PrPC TRFRET cf = cell surface PrPC inhibition, TR-FRET confirmation; shares compounds with PrPC surface inh; cell surface PrPC level; inhibition, % at 13.8 µM; 1,500 compounds, 65% hits; AID 743200; in the data active means inhibition above about 25%
LD9 cytotox = counter-screen for PrPc inhibitors: cytotoxicity in LD9 cells | shares compounds with PrPC surface inh | luminescence viability | inhibition, % at 13.8 µM | 1,500 compounds, 29% hits | AID 743201; in the data active means inhibition above about 9.5%
* = called active by the depositor; x = no result shown. In the library only some 3.8% were active in any assay of this set; here they are far more common.

SMILES	Mtb FBA inh	PrP 5UTR inh	Mtb hypoxia inh	PrPC surface inh	GDH-TPI counter	Yp Topo-I inh	PrPC TRFRET cf	LD9 cytotox
Cc1occc1C(=O)N1CCN(C(=O)C2CCCO2)CC1 (stereo unspecified)	-2.3	-2.7	-5.4	47.1*	2.1	4.0	5.1	-2.4
COc1cc(-c2nc3ccc(C)cn3c2NCc2ccccc2)ccc1SC1CCCCC1	38.7*	-4.5	-6.6	25.4*	12.3	12.7	14.5	11.3*
O=[N+]([O-])c1cc(C=NO)ccc1Oc1ccccc1Cl	x	x	13.7	x	x	x	x	x
CC(C)CC(N)c1csc(Nc2ncccn2)n1 (stereo unspecified)	1.9	x	x	41.5*	-8.4	6.7	50.1*	-1.3
CCOC(=O)C1C2COc3ccc(Br)cc3C2N2C(=O)N(c3ccc(C)cc3)C(=O)[C@@]12C (stereo partly specified)	x	x	12.4	x	x	x	x	x
COc1ccc2nc(N=Cc3c(C)[nH]n(-c4ccc(C)cc4C)c3=O)sc2c1	x	x	-4.2	x	x	x	x	x
Cc1nc2oc3ccccc3c(=O)c2cc1C(=O)O	-1.6	-23.2	-1.2	-1.5	15.9	-1.7	x	x
Cn1cccc1CC(=O)NN=C/C=C/c1ccccc1	x	x	-1.5	x	x	x	x	x
COc1ccc(C(=O)C[n+]2cc(Br)cc3ccccc32)cc1[N+](=O)[O-]	-1.2	-12.2	15.3	26.7*	10.0	-9.4	9.0	-1.4
CCCCC[C@H]1CCCCC[C@@H](O)C[C@@H](O)[C@@H](O)/C=C/C(=O)O1	x	x	x	-5.3	x	x	x	x
CN1C2CCC1CC(=NO)C2	0.5	-9.5	x	83.9*	10.8	0.8	4.9	0.2
COC(=O)[C@@]1(Cc2ccc(OC)cc2)C2c3cc(C(=O)N(C)C)n(Cc4ccc(OC(F)(F)F)cc4)c3CC2CN1C(=O)c1ccccc1 (stereo partly specified)	x	x	-2.0	x	x	x	x	x
Cc1ccc(S(=O)(=O)NCCCN2CCCC2)cc1	-0.6	-30.6	-6.7	54.6*	10.3	0.4	-1.1	-10.3
C=CC1c2ccccc2N(S(=O)(=O)c2ccc(C)cc2)C(c2ccc(OC(C)=O)cc2)C1(C#N)C#N (stereo unspecified)	x	x	21.3	x	x	x	x	x
O=C1NC[C@H](CCCCN2C[C@H](Cc3ccc(O)cc3)N(CC3CCCCC3)C(=O)C2=O)N(CC2CCCCC2)C1=O	x	x	x	25.4*	x	x	23.9	-0.9
O=C(O)c1ccccc1C=NNC(=S)NC1CCCCC1	x	x	-0.2	x	x	x	x	x
Cn1c(CNC(=O)C2CCCCC2)cc2cc(Cl)ccc21	2.2	-24.4	12.6	30.8*	8.6	6.1	35.0*	-5.3
FC(F)(F)c1cc(COC2CCCNC2c2ccccc2)cc(C(F)(F)F)c1 (stereo unspecified)	x	x	12.7	x	x	x	x	x
CCCOc1ccc(C2C3=C(CCCC3=O)N(CC(=O)O)C3=C2C(=O)CCC3)cc1OCC	2.0	-8.1	-5.8	-0.8	15.7	7.0	x	x
COc1ccc(NC(=O)c2cccc(Oc3ccccc3)c2)cn1	1.3	-25.5	7.1	26.0*	-10.0	-8.6	10.0	0.9
CCO/C=C1\C(=O)N(CC)c2ccccc21	-1.2	-22.9	4.4	-7.2	0.0	-2.2	x	x
CCN(CC)S(=O)(=O)c1ccc(N/N=C/c2cc(OC)ccc2O)nc1	-3.0	24.2	x	0.0	18.0	1.7	x	x
O=C(CSc1ccccc1)OCC(=O)N1CCN(C(=O)c2ccco2)CC1	-0.9	-9.7	2.3	-1.7	3.5	11.8	x	x
Cc1cccc[n+]1C1C(c2ccc([N+](=O)[O-])cc2)C(C#N)=C(C(=C=[N-])C#N)NC1(O)C1CC1 (stereo unspecified)	5.5	-12.5	3.8	39.3*	5.6	1.0	-3.5	1.6
O=C(Nc1ccc2c(c1)OCO2)c1ccc(Br)c(S(=O)(=O)N2CCCC2)c1	2.1	-22.8	-69.0	24.6*	1.9	-6.4	21.2	6.9
SMILES	Mtb FBA inh	PrP 5UTR inh	Mtb hypoxia inh	PrPC surface inh	GDH-TPI counter	Yp Topo-I inh	PrPC TRFRET cf	LD9 cytotox
COc1cccc2sc3cc(NCCCN4CCOCC4)ccc3c(=O)c12	23.7	-20.4	12.4	72.1*	18.8	19.4	94.7*	-1.5
CN1C(=O)C(C)(C)c2cc(S(=O)(=O)N3CCCC(C(=O)NCc4ccc(F)cc4)C3)ccc21 (stereo unspecified)	0.4	-27.2	-2.6	29.1*	1.4	13.6	40.1*	3.6
COc1ccc(C(=O)ON=C(C)c2ccccc2)cc1	x	x	0.7	x	x	x	x	x
COc1ccc(Cn2c(-c3ccccc3C)nc3c(c(=O)c4ccccc4n3C)c2=O)cc1	3.3	-24.2	3.5	52.8*	-16.2	1.7	8.7	-1.3
CCc1cc2cccc(C)c2nc1SCC(=O)NNC(=O)c1ccco1	-0.8	-14.6	17.6	70.7*	9.6	27.7	98.1*	-3.0
Cn1cnnc1SCC(=O)c1c(N)n(Cc2ccccc2)c(=O)n(C)c1=O	-0.2	-24.3	5.5	35.8*	5.0	0.5	18.6	-7.0
O=C(Nc1ccc2c(c1)OCO2)c1cc(C2CCCN(C(=O)C3CCCCC3)C2)on1 (stereo unspecified)	2.8	x	x	33.3*	1.3	22.4	24.3	-4.4
COc1ccccc1N1CCN(c2nc3ccccc3nc2C(C#N)C(=O)OC(C)C)CC1 (stereo unspecified)	-7.2	-12.5	x	25.3*	6.4	-1.4	1.6	5.6
CCCOc1ccc(C=NNC(=O)c2nnn(-c3nonc3N)c2-c2cccs2)cc1OC	x	x	8.0	x	x	x	x	x
CCO[C@H]1OC(C(=O)Nc2ccccc2)=C[C@@H](c2ccc(C(F)(F)F)cc2)[C@@H]1CCCO	-1.5	-17.7	x	31.1*	-5.1	-1.7	6.4	-2.6
CC(=O)c1ccc(OCc2cc(C(=O)N(C)Cc3nc4c(C)cccc4[nH]3)no2)cc1	-2.6	-15.6	7.7	26.8*	3.5	13.5	25.9*	-0.3
COc1ccc(NC(=O)c2sc(=O)n(Cc3ccc(F)c(Cl)c3)c2C)cc1OC	-0.7	x	x	29.6*	-3.4	-4.2	17.1	-0.2
CC(=O)c1cccc(OCC(=O)c2cc(C)n(-c3cc(C)on3)c2C)c1	1.3	-10.9	x	0.4	3.9	20.2	x	x
Cc1cccc(Oc2coc3cc(OC(=O)c4cc5ccccc5oc4=O)ccc3c2=O)c1	15.9	-35.0	10.1	-4.8	10.1	5.2	x	x
COC(=O)NN=C(C)c1ccco1	x	x	-4.9	x	x	x	x	x
COc1ccc(-c2nc(C#N)c(NCc3ccccc3Cl)o2)cc1	9.9	-29.7	3.5	-2.5	1.3	11.2	x	x
N#C/C(=C\c1c(N2CCCCCC2)nc2ccccn2c1=O)C(=O)NCc1ccco1	-2.0	-19.5	10.8	-7.9	3.4	-6.1	x	x
O=[N+]([O-])c1ccc(Cl)c(C=Nn2c(COc3ccccc3)n[nH]c2=S)c1	x	x	6.3	x	x	x	x	x
CC1CCN(C(=O)C2c3ccccc3C(=O)N3CCc4ccccc4C23)CC1 (stereo unspecified)	1.4	-13.8	3.5	-5.2	0.0	19.5	x	x
CC(=O)Nc1cncc(-c2ccccc2C(C)=O)n1	1.7	x	x	-9.0	-4.0	1.3	x	x
Nc1c(C(=O)NN=Cc2ccc([N+](=O)[O-])cc2)cnn1-c1ccccc1	x	x	-1.2	x	x	x	x	x
